We go through 40 sequences from the OligoGym collection.
Also: reference of the scale not given here.

The first experiment has as its target ITFG1. Put plainly: pooled miR-30 sensor sort-seq; sequence = guide strand. The following applies: shRNA.
TTATCTTACGAGGACAGTCATT registered a sensor-assay potency score (higher = more potent) of -1.41.

TATACATGATATAAGGTCCAGG had a sensor-assay potency score (higher = more potent) of -0.949.

With TATCAATGCACTGTGATTCTTG, the sensor-assay potency score (higher = more potent) worked out at 0.396.

Consider TATTGCTGAAATCTTGTAGGAC, for which the sensor-assay potency score (higher = more potent) stood at 0.541.

In turn, TTTATCTTCACAGCCTGGCAGT had a sensor-assay potency score (higher = more potent) of -0.637.

The sequence TACTTGTAGTGGTCAATGCTGG had a sensor-assay potency score (higher = more potent) of -0.574.

In turn, TAATGTTTGATTTTGTCCCCAG returned a sensor-assay potency score (higher = more potent) of -0.0623.

The sequence TAGATCACCATTGAAATCCATA showed a sensor-assay potency score (higher = more potent) of -0.916.

TTCGTATAGATTTTTCTCCAGA yielded a sensor-assay potency score (higher = more potent) of -0.843.

In turn, TTTAGGTCTGTCAGCTCCCAGT returned a sensor-assay potency score (higher = more potent) of -0.933.

Another experiment addresses ITFG2. Described as above. The following applies: shRNA.
The sequence TATCGTTATCAACGTCTCCGAG registered a sensor-assay potency score (higher = more potent) of -0.305.

TTGAGGGAGCACACTGTGGTGG yielded a sensor-assay potency score (higher = more potent) of -0.228.

Sequence TAGATCTTCTGGTTGAAAGTGA came in with a sensor-assay potency score (higher = more potent) of -0.00804.

Regarding TACACAGACACCTTCCCGCTGG, the sensor-assay potency score (higher = more potent) was -0.00421.

With TTTCTTGAGGGACACCAGCTGC, the sensor-assay potency score (higher = more potent) is -0.971.

TTTTCATCCACTTGGAAGCGGA displayed a sensor-assay potency score (higher = more potent) of -0.742.

Regarding TAGGTGAGTGGAGACATTCTTG, the sensor-assay potency score (higher = more potent) was -0.555.

In the case of TTAACGTATCGTTATCAACGTC, the sensor-assay potency score (higher = more potent) was -0.293.

The sequence TTATACACAGACACCTTCCCGC registered a sensor-assay potency score (higher = more potent) of 0.0194.

The sequence ATCGTTATCAACGTCTCCGAGG yielded a sensor-assay potency score (higher = more potent) of -1.09.

Sequence TTTGATGTTGCCAATTAGGTGA yielded a sensor-assay potency score (higher = more potent) of -0.267.

Consider TAACGTATCGTTATCAACGTCT, for which the sensor-assay potency score (higher = more potent) amounted to 0.345.

The target in a further experiment is ITGA2. The experiment is described as above. The following applies: shRNA.
Regarding TAAATCTCCATAGCCATCCAAG, the sensor-assay potency score (higher = more potent) was -1.12.

In the case of TTGACTGAGCGCTAACACCAGC, the sensor-assay potency score (higher = more potent) is -1.15.

TTGTCGGACATCTAGGACTAGA: the sensor-assay potency score (higher = more potent) is -0.587.

The sequence TTCTGTTGGAATACTAGCGATT had a sensor-assay potency score (higher = more potent) of -0.717.

In turn, TTGCATATTGAATTGCTCCGAA returned a sensor-assay potency score (higher = more potent) of 0.0822.

For the sequence TAGGTCTGAACTTTGCACTGAA, the sensor-assay potency score (higher = more potent) was -0.0543.

In turn, TGAACTGTGATTTCTGTCCTGC showed a sensor-assay potency score (higher = more potent) of 0.82.

The sequence TAAACAGGTAGACTCTTCCTTC registered a sensor-assay potency score (higher = more potent) of 0.446.

In turn, TTGCTTAGTAGGTCTGAACTTT displayed a sensor-assay potency score (higher = more potent) of -0.177.

In turn, TTTCGTAGCACTTCGTCGCCCA gave a sensor-assay potency score (higher = more potent) of 0.484.

TAGCACTTCGTCGCCCACCAGA: the sensor-assay potency score (higher = more potent) is -1.01.

On to TACTTCTGTCCCATCAACCGGC, for which the sensor-assay potency score (higher = more potent) was determined as 0.167.

For another experiment, the target named is ITGAM. Described as above. The note with it: shRNA.
With TTGATGTACCAGTCAAACGAGA, the sensor-assay potency score (higher = more potent) was -0.909.

TTCCTTGCCTTTCACCACCTGA came in with a sensor-assay potency score (higher = more potent) of -0.688.

In turn, TATTGATGCTGCATGACCCGAC returned a sensor-assay potency score (higher = more potent) of 0.154.

As to TTGCTGTCCACGTCCACGGAGC, the sensor-assay potency score (higher = more potent) is -1.3.

Sequence TTACACTCAAATACATTCCTTG displayed a sensor-assay potency score (higher = more potent) of 0.424.

With TTAGAGTCTACATCAAACGTGA, the sensor-assay potency score (higher = more potent) stood at 0.224.
